In PubChem BioAssay:

Test: MRP1 drug-resistance reversers in H69AR cells – cell-based, doxorubicin co-treatment, pilot screen (AID 601)
Details: H69AR cells, CellTiter-Glo, 72 h; compound alone cytotoxicity; at 10 µM
Work on `O=C(NCCO)c1scc2c1OCCO2` yielded a viability of 93.6%.
`CN(c1ccccc1)S(=O)(=O)c1ccc(C(=O)OCC(=O)NCc2ccco2)cc1` showed a viability of 74.4%.
With `Clc1ccc(SCCn2ccnc2)cc1` the viability was 96.2%.
With `CC(C)(CO)NC(=O)CCCOc1ccc(Cl)cc1Cl` the viability was 98.1%.
`Cc1ccccc1NC(=O)CSc1nc(N)c(C#N)c(-c2cccs2)c1C#N` gave a viability of 30.2%.
`CCN(CC)C(=O)CSc1nc2ccc(NC(=O)CSc3nccn3C)cc2s1` gave a viability of 91%.
`Cc1cc(Oc2ccccc2)nc(-c2ccccc2)n1` gave a viability of 99.1%.
`COc1ccc(S(=O)(=O)CCC(=O)O)cc1` gave a viability of 106%.
With `O=C(Nc1ccc(OC(=O)c2ccco2)cc1)c1ccco1` the viability was 85.3%.
`CCCc1nnc(SCC(=O)N2CCOCC2)n1Cc1ccco1` showed a viability of 96.9%.
For `Cc1ccc(S(=O)(=O)N2CCC(C(=O)N3CCC[C@H]3C(=O)NCc3ccccc3)CC2)cc1`, the viability was 90.8%.
In the case of `C=C(C)Cn1c(N2CCN(CC)CC2)nc2c1c(=O)[nH]c(=O)n2C`, the viability is reported as 85.7%.
For `Cc1cc2oc(=O)cc(CN3CCN(Cc4ccc5c(c4)OCO5)CC3)c2cc1C`, the viability was 80.6%.
With `Cn1c(=O)c(C(=O)Nc2cccnc2)c(O)c2ccccc21` the viability was 88.4%.
For `C=Cn1c(C(=O)O)cc(CC)c1-c1ccccc1`, the viability was 106%.
For `COc1ccccc1N1C(=O)CC(Sc2nc(C)cc(C)n2)C1=O` (stereo not given), the viability was 83.4%.
For `COc1cccc(NC(=O)NC2(C(F)(F)F)Oc3ccccc3O2)c1`, the viability was 30.7%.
`CCOC(=O)Nc1ccc2c(c1)N(C(=O)CN(CC)CC)c1ccccc1C=C2` showed a viability of 91.4%.
`O=C1C(Cl)=C(N2CCOCC2)C(=O)N1CCc1ccccc1` showed a viability of 71.3%.
`CCN(CCCNC(=O)CCNC(=O)Cn1ccc2ccccc2c1=O)c1ccccc1` showed a viability of 98.3%.
